Reference: the supplement of paper PMC8975748
Structures can show the parent of a compound that is named as a salt. ± gives the standard deviation of the averaged measurements.

Tests used:
[1] = system: Saccharomyces cerevisiae BY4741 SeMeCo community; test: z-score of prototroph abundance vs DMSO median; higher = larger share of this subpopulation than in DMSO controls; conditions: 10 µM; 24 h; SM minimal medium; subpopulation (auxotrophy): Prototroph
How it was run: (§1)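 Cells of a Saccharomyces cerevisiae BY4741 community, carrying four plasmids that each restored one auxotrophy and encoded a distinct fluorescent protein, were pre-grown overnight to OD600 1.0 and diluted to 0.3. A 70 µl volume was added to 384-well plates acoustically predosed with library drugs (10 µM final) and grown 24 h in minimal SM medium. After paraformaldehyde fixation, automated confocal microscopy was used, with single-auxotroph fluorescent strains for thresholds and autofluorescence correction. The abundance of each subpopulation was scored as a z-score against the vehicle-well median.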

[2] = system: Saccharomyces cerevisiae BY4741 SeMeCo community; test: z-score of subpopulation abundance vs DMSO median, subpopulation auxotrophic for M; higher = larger share of this subpopulation than in DMSO controls; conditions: 10 µM; 24 h; SM minimal medium; subpopulation (auxotrophy): M
How it was run: as §1

[3] = system: Saccharomyces cerevisiae BY4741 SeMeCo community; test: z-score of subpopulation abundance vs DMSO median, subpopulation auxotrophic for U; higher = larger share of this subpopulation than in DMSO controls; conditions: 10 µM; 24 h; SM minimal medium; subpopulation (auxotrophy): U
How it was run: as §1

[4] = system: Saccharomyces cerevisiae BY4741 SeMeCo community; test: z-score of subpopulation abundance vs DMSO median, subpopulation auxotrophic for H; higher = larger share of this subpopulation than in DMSO controls; conditions: 10 µM; 24 h; SM minimal medium; subpopulation (auxotrophy): H
How it was run: as §1

[5] = system: Saccharomyces cerevisiae BY4741 SeMeCo community; test: z-score of subpopulation abundance vs DMSO median, subpopulation auxotrophic for LU; higher = larger share of this subpopulation than in DMSO controls; conditions: 10 µM; 24 h; SM minimal medium; subpopulation (auxotrophy): LU
How it was run: as §1

[6] = system: Saccharomyces cerevisiae BY4741 SeMeCo community; test: z-score of subpopulation abundance vs DMSO median, subpopulation auxotrophic for LM; higher = larger share of this subpopulation than in DMSO controls; conditions: 10 µM; 24 h; SM minimal medium; subpopulation (auxotrophy): LM
How it was run: as §1

[7] = system: Saccharomyces cerevisiae BY4741 SeMeCo community; test: z-score of subpopulation abundance vs DMSO median, subpopulation auxotrophic for HM; higher = larger share of this subpopulation than in DMSO controls; conditions: 10 µM; 24 h; SM minimal medium; subpopulation (auxotrophy): HM
How it was run: as §1

[8] = system: Saccharomyces cerevisiae BY4741 SeMeCo community; test: z-score of subpopulation abundance vs DMSO median, subpopulation auxotrophic for HU; higher = larger share of this subpopulation than in DMSO controls; conditions: 10 µM; 24 h; SM minimal medium; subpopulation (auxotrophy): HU
How it was run: as §1

[9] = system: Saccharomyces cerevisiae BY4741 SeMeCo community; test: z-score of subpopulation abundance vs DMSO median, subpopulation auxotrophic for UM; higher = larger share of this subpopulation than in DMSO controls; conditions: 10 µM; 24 h; SM minimal medium; subpopulation (auxotrophy): UM
How it was run: as §1

[10] = system: Saccharomyces cerevisiae BY4741 SeMeCo community; test: z-score of subpopulation abundance vs DMSO median, subpopulation auxotrophic for HLU; higher = larger share of this subpopulation than in DMSO controls; conditions: 10 µM; 24 h; SM minimal medium; subpopulation (auxotrophy): HLU
How it was run: as §1

[11] = system: Saccharomyces cerevisiae BY4741 SeMeCo community; test: z-score of subpopulation abundance vs DMSO median, subpopulation auxotrophic for HUM; higher = larger share of this subpopulation than in DMSO controls; conditions: 10 µM; 24 h; SM minimal medium; subpopulation (auxotrophy): HUM
How it was run: as §1

[12] = system: Saccharomyces cerevisiae BY4741 SeMeCo community; test: z-score of subpopulation abundance vs DMSO median, subpopulation auxotrophic for LUM; higher = larger share of this subpopulation than in DMSO controls; conditions: 10 µM; 24 h; SM minimal medium; subpopulation (auxotrophy): LUM
How it was run: as §1

[13] = system: Saccharomyces cerevisiae BY4741 SeMeCo community; test: z-score of subpopulation abundance vs DMSO median, subpopulation auxotrophic for HLUM; higher = larger share of this subpopulation than in DMSO controls; conditions: 10 µM; 24 h; SM minimal medium; subpopulation (auxotrophy): HLUM
How it was run: as §1

[14] = system: Saccharomyces cerevisiae BY4741 SeMeCo community; test: mean cell size (pixel area) (pixels); higher = larger cells; conditions: 10 µM; 24 h; SM minimal medium
How it was run: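 In this assay, mean cell pixel area per well was obtained from automated confocal images of paraformaldehyde-fixed yeast analysed in Harmony. The cells were a Saccharomyces cerevisiae BY4741 community with four plasmids, each complementing one auxotrophy and carrying a fluorescent marker, grown for 24 h in SM medium with drug at a final 10 µM in 384-well plates. Values are averaged across 3 replicates. Same SeMeCo high-content imaging drug screen: Selleck FDA-approved drugs at 10 µM, 24 h in SM medium, 384-well plates, 3 replicates.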

[15] = system: Saccharomyces cerevisiae BY4741 SeMeCo community; test: z-score of subpopulation abundance vs DMSO median, subpopulation auxotrophic for HL; higher = larger share of this subpopulation than in DMSO controls; conditions: 10 µM; 24 h; SM minimal medium; subpopulation (auxotrophy): HL
How it was run: as §1

[16] = system: Saccharomyces cerevisiae BY4741 SeMeCo community; test: z-score of subpopulation abundance vs DMSO median, subpopulation auxotrophic for HLM; higher = larger share of this subpopulation than in DMSO controls; conditions: 10 µM; 24 h; SM minimal medium; subpopulation (auxotrophy): HLM
How it was run: as §1

[17] = system: Saccharomyces cerevisiae BY4741 SeMeCo community; test: z-score of subpopulation abundance vs DMSO median, subpopulation auxotrophic for L; higher = larger share of this subpopulation than in DMSO controls; conditions: 10 µM; 24 h; SM minimal medium; subpopulation (auxotrophy): L
How it was run: as §1

Structure (SMILES) | z-score of prototroph abundance [1] | z-score of subpopulation abundance [2] | z-score of subpopulation abundance [3] | z-score of subpopulation abundance [4] | z-score of subpopulation abundance [5] | z-score of subpopulation abundance [6] | z-score of subpopulation abundance [7] | z-score of subpopulation abundance [8] | z-score of subpopulation abundance [9] | z-score of subpopulation abundance [10] | z-score of subpopulation abundance [11] | z-score of subpopulation abundance [12] | z-score of subpopulation abundance [13] | mean cell size [14] | z-score of subpopulation abundance [15] | z-score of subpopulation abundance [16] | z-score of subpopulation abundance [17]
CC[C@H](C)C(=O)O[C@H]1C[C@H](O)C=C2C=C[C@H](C)[C@H](CC[C@@H](O)C[C@@H](O)CC(=O)O)[C@H]21 [Pravastatin] | -1.08 | 0.52 | 1.19 | 0.39 | 0.89 | 0.2 | 0.47 | 1.19 | 1.36 | -0.44 | 1.56 | 0.59 | -0.51 |  |  |  | 
COc1ccc([C@@H]2Sc3ccccc3N(CCN(C)C)C(=O)[C@@H]2OC(C)=O)cc1 [Diltiazem HCl] | 0.76 | -0.12 | -0.19 | -0.4 | -0.4 | 0.01 | -0.74 | -0.1 | -0.21 | 0.03 |  | -0.24 |  | 12.5 ± 0.27 | -0.78 | -0.37 | 
O=c1cc(-c2ccc(O)c(O)c2)oc2cc(O)cc(O)c12 [Luteolin] | -0.73 | -0.18 | 0.21 | 0.27 | 0.96 | 0.14 | -0.39 | 1.42 | -0.52 | 0.05 | -0.43 | 0.16 | -0.27 |  |  |  | 
CCOc1cc(N)c(Cl)cc1C(=O)NCC1CN(Cc2ccc(F)cc2)CCO1 (stereo not drawn) [Mosapride] | 0.05 | 0.39 | -0.39 | 0.06 |  | -0.41 | -0.23 |  | -0.47 | -0.42 | 0.4 | -0.04 | 0.05 | 12.5 ± 0.23 |  | 0.45 | -0.65
CC(C(=O)O)c1cccc(C(=O)c2ccccc2)c1 (stereo not drawn) [Ketoprofen] | -0.62 | -0.04 | -0.65 |  | 0.57 | 1.24 | 0.55 | -0.66 | -0.3 | 0.39 | -0.02 | 1.22 | 1.1 | 12.4 ± 0.2 | 1.42 |  | 
CO[C@@]1(NC(=O)Cc2cccs2)C(=O)N2C(C(=O)O)=C(COC(N)=O)CS[C@@H]21 [Cefoxitin sodium] | 1.38 | -0.16 | -0.18 | -0.25 |  | -1.09 | 0.04 | -0.94 | -0.63 | -1.19 | -1.19 |  | -0.41 | 12.5 ± 0.3 | -0.41 | -0.9 | -1.28
CCn1cc(C(=O)O)c(=O)c2cc(F)c(N3CCNC(C)C3)c(F)c21 (stereo not drawn) [Lomefloxacin HCl] | -1.02 | 1.99 | -0.45 | 0.73 |  | 1.35 | 1.66 | 0.12 |  | 1.38 | 0.66 | 1.32 | 0.54 | 12.1 ± 0.14 | 1.2 | 0.25 | 1.02
